Laboratory results taken from PubChem BioAssay.

How the values were obtained:
[1] = target: Tumor necrosis factor receptor superfamily member 10B (Homo sapiens) (UniProt O14763); assay: viability loss of caspase-8 NB7 cells with TRAIL – with/without TRAIL, luminescence panel, confirmation (AID 651596); details: NB7 neuroblastoma + caspase-8, TRAIL sensitization, NB7 Caspase-8, with TRAIL, mean of runs, at 10 µM, stronger effect = higher value
[2] = as above; details: NB7 neuroblastoma + caspase-8, without TRAIL, NB7 Caspase-8, without TRAIL, mean of runs, at 10 µM

Sequence of Tumor necrosis factor receptor superfamily member 10B (Homo sapiens) (O14763 whole entry, looked up): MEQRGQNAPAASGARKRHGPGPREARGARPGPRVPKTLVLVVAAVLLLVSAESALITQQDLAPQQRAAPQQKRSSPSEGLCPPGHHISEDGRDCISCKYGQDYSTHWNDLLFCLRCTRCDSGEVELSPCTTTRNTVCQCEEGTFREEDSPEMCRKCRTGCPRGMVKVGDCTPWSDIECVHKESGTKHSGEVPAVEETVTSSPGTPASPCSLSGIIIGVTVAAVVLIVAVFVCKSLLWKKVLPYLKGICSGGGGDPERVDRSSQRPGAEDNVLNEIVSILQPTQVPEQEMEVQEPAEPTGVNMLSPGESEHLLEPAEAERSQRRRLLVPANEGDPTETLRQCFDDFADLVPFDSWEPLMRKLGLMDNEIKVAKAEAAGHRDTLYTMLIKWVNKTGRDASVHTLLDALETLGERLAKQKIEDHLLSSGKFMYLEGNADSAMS

| SMILES | activity [1] [%] | activity [2] [%] |
| --- | --- | --- |
| COc1cccc(C(=O)/C=C/Nc2cccc(O)c2)c1 | 86 | 71.5 |
| CCCCCCCCCCn1ccc(=N)cc1 | 84 | 68.3 |
| COn1c(SCc2ccccc2)nc2ccccc2c1=O | 65.3 | 59.9 |
| NC(Cc1ccc(Cl)cc1)c1csc(NC(=O)NCC2CCCCC2)n1 (stereo unspecified) | 58.4 | 88.1 |
| O=C(Nc1ccccc1)c1cn2ccccc2n1 | 54.9 | 55.7 |
| Cc1ccc(-c2csc(NC(=O)CSc3nnc4c(n3)[nH]c3ccccc34)n2)cc1 | 42.5 | 24.3 |
| C(=N\NC1=Nc2cccc3cccc1c23)/c1ccccn1 | 50.6 | 43 |
| Cc1ccc(O)c(-c2cc(-c3ccc(F)cc3)no2)c1 | 71.2 | 57.8 |
| O=C(CSc1nnc(-c2ccc(Br)cc2)o1)Nc1cccc(C(=O)O)c1 | 60.1 | 68.1 |
| COc1ccc(C(=O)N/N=C(/C)c2cccc(NC(=O)c3ccccc3F)c2)cc1 | 53.5 | 62.1 |
| Cc1ccc2nc(-c3ccc(NC(=O)C4CCCO4)cc3)[nH]c2c1 (stereo unspecified) | 72.2 | 71.9 |
| Cc1cccc(-n2ncc3c(NC(C)C)ncnc32)c1 | 63.2 | 64.7 |
| CCOC(=O)Cc1csc(NC(=S)NC(=O)c2ccc(C)cc2)n1 | 84.9 | 84.6 |
| COc1ccc(NC(=O)c2cc(-c3ccncc3)nc3ccc(Br)cc23)cc1OC | 4.8 | 51.5 |
| CC(C)c1ccc(C(=O)NC2=NCCS2)cc1 | 63.5 | 67.1 |
| COc1ccc2[nH]c(C(=O)Nc3cccc(C)n3)cc2c1 | 58.8 | 59.5 |
| CC(C)(C)c1ccc(/C=C/C(=O)NC2=NCCS2)cc1 | 49.7 | 41.9 |
| Cc1ccc(NC(=O)c2ccc3c(c2)OCCO3)cc1 | 76 | 73.2 |
| CN1/C(=C\C(=O)C[n+]2ccc(C(=O)c3ccccc3)cc2)C(C)(C)c2ccccc21 | 15.8 | 27.4 |
| O=[N+]([O-])c1ccc(N2CCN(Cc3ccccc3)CC2)c2c1no[n+]2[O-] | 99.2 | 99.1 |
| CCOc1ccc(NC(=O)Nc2cccnc2)cc1 | 55.2 | 40.9 |
| COc1ccc(C2CC(c3cccs3)=NN2C(=O)CCl)cc1OC (stereo unspecified) | 98.7 | 98.7 |

| SMILES | activity [1] [%] | activity [2] [%] |
| --- | --- | --- |
| COc1ccc(/C=C2/Sc3ccc(C(=O)NCCN4CCCCCC4)cc3NC2=O)cc1 | 67.8 | 94.7 |
| COC(=O)c1sc(NC(=S)NC(=O)c2cccc(C)c2)nc1C | 46.2 | 33.2 |
| CC(C)c1onc(C(=O)N2CCN(C(c3ccccc3)c3ccccc3)CC2)c1[N+](=O)[O-] | 98.1 | 93.9 |
| O=C(c1ccc(CSc2nc3ccncc3[nH]2)cc1)N1CCCCCC1 | 85.7 | 82.1 |
| CCN1CCN(Cc2ccc(NC(=O)c3cc(NC(=O)c4cncc(-c5cccs5)c4)cc(OC)c3)cc2C(F)(F)F)CC1 | 68 | 91.9 |
| C#CCN(C[C@@H]1[C@@H](OC(=O)NCCCCCC)[C@@H](OC(=O)NCCCCCC)Cn2c(=O)ccc(=O)n21)S(=O)(=O)c1ccc(C)cc1 | 96.2 | 92.3 |
| O=C1CC(c2ccc3c(c2)OCCO3)Oc2ccc([N+](=O)[O-])cc21 (stereo unspecified) | 56.3 | 55.9 |
| Cc1nc(NC(=O)c2cc3ccccc3o2)sc1C | 80.8 | 79.8 |
| Oc1cccc(/C=N/Nc2cccc3cccnc23)c1 | 48.6 | 34.2 |
| O=C(CCl)Nc1ccc(Oc2cnc3ccccc3n2)cc1 | 97.6 | 98.5 |
| COc1cc2sc3ccc(C#CC4(O)CCCCC4)cc3c(=O)c2cc1OC | 71.4 | 71.4 |
| CCCCn1c(=O)[nH]c(=O)c2c1nc(Cn1ncc(Cl)c(Cl)c1=O)n2CCC | 98.7 | 99 |
| Cc1cccc(C)c1NC(=O)C1CCN(S(C)(=O)=O)CC1 | 0.425 | -3.45 |
| COc1ccc(-c2cn3ccccc3n2)cc1 | 88 | 87.1 |
| O=C(N/N=C/c1ccccc1[N+](=O)[O-])c1ccc2c(c1)OCCO2 | 95.4 | 94.5 |
| CCOc1ccc2nc(NC(=O)c3ccc(C)o3)sc2c1 | 61.1 | 52.9 |
| COc1ccccc1NC(CC(=O)c1ccccc1)C(=O)OCC(=O)c1ccc(C)c(C)c1 (stereo unspecified) | 73.5 | 66.2 |
| CC(=O)Oc1ccccc1C(=O)C=Cc1cccc([N+](=O)[O-])c1 | 36.3 | 76.7 |
| CCOC(=O)CSc1nc2cc(OC)ccc2cc1C#N | 74.7 | 80.4 |
| CCn1cc(-c2cc(C(=O)O)c3ccccc3n2)cn1 | 65 | 58.2 |
| Cc1cc(C)cc(NS(=O)(=O)c2ccc3[nH]cc(C(=O)NCc4ccco4)c(=O)c3c2)c1 | 80 | 85.3 |
